{"source": "the OligoGym collection", "data": [{"target": "RBM28", "experiment": "pooled miR-30 sensor sort-seq; sequence = guide strand", "conditions": "shRNA", "values": [{"sequence": "TTTTGAACTGAACAAAACCAAA", "sensor-assay potency score (higher = more potent)": -1.7}, {"sequence": "TTGAGGTCTCGCATCACTCTAC", "sensor-assay potency score (higher = more potent)": -0.147}, {"sequence": "TTGAAAAAGTGACATAGCCAAA", "sensor-assay potency score (higher = more potent)": -1.59}]}, {"target": "RBM38", "experiment": "pooled miR-30 sensor sort-seq; sequence = guide strand", "conditions": "shRNA", "values": [{"sequence": "TAGCTGTAGCCCACGAAGCTGG", "sensor-assay potency score (higher = more potent)": -1.08}, {"sequence": "AAGATCTTGGTGAACGTGGTGT", "sensor-assay potency score (higher = more potent)": 0.0778}, {"sequence": "ACGAAGATCTTGGTGAACGTGG", "sensor-assay potency score (higher = more potent)": -1.06}, {"sequence": "AAACAGTCCATTAACTTCTTGC", "sensor-assay potency score (higher = more potent)": 0.128}, {"sequence": "TTGGTGAACGTGGTGTCCTTCT", "sensor-assay potency score (higher = more potent)": -0.339}, {"sequence": "TCGAAGTACTTCCTGAGCGAGG", "sensor-assay potency score (higher = more potent)": -1.24}, {"sequence": "TATGGGTACTGGTCATAGGTGG", "sensor-assay potency score (higher = more potent)": -0.624}, {"sequence": "TTCGGGTCTTTGCAAGCCCTCT", "sensor-assay potency score (higher = more potent)": -1.39}, {"sequence": "TAAACAGTCCATTAACTTCTTG", "sensor-assay potency score (higher = more potent)": -0.519}, {"sequence": "TACTGGTCATAGGTGGCCGGTG", "sensor-assay potency score (higher = more potent)": -1.24}, {"sequence": "TGGTACTGCACGAAAGTGGTGC", "sensor-assay potency score (higher = more potent)": -0.732}, {"sequence": "TTAACTTCTTGCTTTCAGGTTT", "sensor-assay potency score (higher = more potent)": 0.295}]}, {"target": "RBM45", "experiment": "pooled miR-30 sensor sort-seq; sequence = guide strand", "conditions": "shRNA", "values": [{"sequence": "TGGAAGTACAACATCTGTCTGG", "sensor-assay potency score (higher = more potent)": -0.0344}, {"sequence": "TATTACTATAATAATCTTGTTC", "sensor-assay potency score (higher = more potent)": -0.451}, {"sequence": "TAAAATACTGAACCACTCCATG", "sensor-assay potency score (higher = more potent)": -0.914}, {"sequence": "TTTGAGGCAACTGTGATCCAGA", "sensor-assay potency score (higher = more potent)": -0.334}, {"sequence": "TTCATCTTCAACATCTCGGTGA", "sensor-assay potency score (higher = more potent)": 0.811}, {"sequence": "TTTATTTTTAGGTTCAGCCAAG", "sensor-assay potency score (higher = more potent)": -0.905}, {"sequence": "TTCTTCATCTTCAACATCTCGG", "sensor-assay potency score (higher = more potent)": 0.279}, {"sequence": "TATATCTTCTAATACGTCTAAA", "sensor-assay potency score (higher = more potent)": -0.714}, {"sequence": "TTGAATAAGGATCTCGTTGAAC", "sensor-assay potency score (higher = more potent)": -0.518}, {"sequence": "TACTATAATAATCTTGTTCAGA", "sensor-assay potency score (higher = more potent)": -0.469}, {"sequence": "TAAATTGTTGCTGACTTGGGTT", "sensor-assay potency score (higher = more potent)": 0.143}]}, {"target": "RBMX", "experiment": "pooled miR-30 sensor sort-seq; sequence = guide strand", "conditions": "shRNA", "values": [{"sequence": "TACAGGAGCTCTTCCTCCCATT", "sensor-assay potency score (higher = more potent)": -1.19}, {"sequence": "TATCGCTATATCCTCTTGATGG", "sensor-assay potency score (higher = more potent)": -1}, {"sequence": "TTTCTTGTCTGCCAACCCGATC", "sensor-assay potency score (higher = more potent)": -1.65}, {"sequence": "TCCACTGCTACTGCGAACTGGT", "sensor-assay potency score (higher = more potent)": -0.729}, {"sequence": "TAGTATCACGAGAACTTGGGTA", "sensor-assay potency score (higher = more potent)": -0.18}, {"sequence": "ATATCCACCGTCATCCATGTGT", "sensor-assay potency score (higher = more potent)": -0.304}, {"sequence": "TATCCGTCACGTGAGCTGCTGT", "sensor-assay potency score (higher = more potent)": -0.783}, {"sequence": "TATCTCTTCCACGTGATACAGG", "sensor-assay potency score (higher = more potent)": -1.23}, {"sequence": "TCTCTATCGCTATATCCTCTTG", "sensor-assay potency score (higher = more potent)": -1.36}, {"sequence": "TCTATCGCTATATCCTCTTGAT", "sensor-assay potency score (higher = more potent)": -0.479}, {"sequence": "TACCACTTTCAAATGATGGTTT", "sensor-assay potency score (higher = more potent)": -0.141}, {"sequence": "TCGACTTCCACCATATCCGTCA", "sensor-assay potency score (higher = more potent)": -0.253}]}]}
